Experimental data: PubChem BioAssay AID1508600 (Functional Genomics Laboratory (NCATS/FGL), 2020)
The whole screen tested about 53,000 sequences, of which about 3,700 (7%) were called active. Only a selection was taken, and actives are over-represented in it overall. Values without a mark were called inactive.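 Rule for the calls: active = gene knockdowns whose robust z-score for IL-1 alpha signal is at least 2 or at most -2, so actives lie on both sides; inactive = the rest.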

Assay: Components of the Cytosolic LPS Sensing Pathway: Gene Identification via Genome-wide siRNA Screen;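 note: robust z of the log signal after scaling to non-targeting control siRNA wells of the plate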
Conditions: RAW264.7 macrophages, IL-1a HTRF, actives lie on both sides, screened at 100 nM (by protocol), cells primed 5 h with Pam3CSK4 first
Method in brief: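 Mouse macrophage line RAW264.7 is transfected with siRNA (100 nM final), grown 48h, primed with TLR ligand Pam3CSK4 5 h and given intracellular LipidA 24 h. IL-1a in supernatant is read by HTRF and viability by luminescence.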

| Sequence | z-score |
| --- | --- |
| GGGCAUUGGUGACUUUGAATT against Hrob | -2.11 (active) |
| CGGACUUGUUUUUUAGUCUTT against Tnrc18 | 0.164 |
| CCCUCACAGUAACCUGUCGTT against Espl1 | -2.56 (active) |
| GGUGUGGCUGUUCUGAUGATT against Olfr771 | 0.322 |
| GCAGGUGAGAAAGUAUAAGTT against Mro | -1.09 |
| GAGUCUUACAUCAAGAAGATT against 9230106D20Rik | 0.538 |
| GGCUACCCUUUUGAACCUCTT against Psmd3 | -2.81 (active) |
| GGAAUUCCUUCACAUCUGGTT against Tc2n | 0.4 |
| CCAAAACAACCACAAGUAGTT against Zfp385c | -2.96 (active) |
| GGCUAUUAGGUUUGAAAUCTT against Grsf1 | 0.351 |
| GGACAUUGAGAACAUUAUCTT against Caln1 | -1.14 |
| GGGAAUAAUGUCUAGUUUGTT against Fam126a | 0.215 |
| GGAGGGAGUAUCCAUGUCATT against Nr2c2 | 0.209 |
| GGUCUCCAUUUCUUUCUGCTT against Nmd3 | -0.952 |
| GCCAGUGCUGGUUUGAAAUTT against Clip4 | 1.67 |
| GGAAUACAUUCCUUUUAAGTT against Gpx3 | -1.27 |
| GGGUAUUGCUGGACAACGUTT against Col1a1 | 3.85 (active) |
| GGAAUCUACCACUUGGUUCTT against Chrdl2 | -0.936 |
| GGGUGAUGAUCUUCAGCAATT against Txnrd3 | -0.616 |
| GGCCUUGUACUUACACAAGTT against Rspo1 | 0.398 |
| GGUAGACUCUAGAUUAAGATT against Srrm2 | -0.58 |
| GGUUCUGGAAAGUUCUCUGTT against Sorcs2 | -0.0101 |
| GAAAAGAGGAUUCCUUGCATT against Olfr1128 | 0.726 |

| Sequence | z-score |
| --- | --- |
| GGAAAGUCUACAUGUAUUATT against Enpp6 | -0.886 |
| GGAGAAUGAACAGACAGAGTT against Slc39a14 | -2.06 (active) |
| CGAUUGUCGGGUUUUGUUUTT against Nutf2 | -2.53 (active) |
| CGAGAGGUUUGUCCAUAGATT against Tac4 | -0.86 |
| GCAAAAUAGCCCAGUAUAATT against Pax6 | -5.02 (active) |
| GGAUAUCAACAGAUACAUCTT against Serpina12 | -0.493 |
| GCUCCUUUGGUUCAACAUCTT against Olfr635 | -1.78 |
| GGUGUAGACUCCAACAUGUTT against Aarsd1 | 1.69 |
| CCUCACCAAACCUUGUUGATT against Cd300lg | -1.57 |
| GUAAUCACCUUAAAGAUGUTT against Cebpb | 1.32 |
| GGCUUUAAAGAAUGAUUCATT against Cfap97 | 0.197 |
| GGAUUACCUAAAUUUAGGATT against Hfm1 | 0.14 |
| GCCUUCAGGACGAUUUAUUTT against Pla2g7 | 1.19 |
| GGAAAAUGACACAGGUAUCTT against Entpd2 | -0.103 |
| CCUGCAAAUGAUACCACCGTT against Olfr734 | -0.402 |
| GCAGACAGCUUCUCACUAUTT against Tmem114 | -0.431 |
| GGAAACAUUGUCAUCAUGATT against Olfr1299 | -0.787 |
| GGCAUUUUUCGGAUUGACATT against Mmp27 | -0.807 |
| GGAAAUGAAGCUCAUGGAATT against Dcdc5 | -1.44 |
| GGCCCAUUCAGAUCAUCCATT against Vmn1r65 | -0.197 |
| GCCAUGAAGCUAAAUAAUCTT against Optn | -1.31 |
| CCAGUGGAGUAAACUGUAATT against Ltbp1 | 2.24 (active) |
| GGGAAUAUGUGAAACAGACTT against Syk | -0.229 |

| Sequence | z-score |
| --- | --- |
| GGGUCAAAUCUGACUGCAUTT against Klf10 | 0.501 |
| GGUAUUUCAGAUAACCUGGTT against Bbs12 | 2.9 (active) |
| CCGAUUGAUAAAGUCACAUTT against Zfat | 0.241 |
| CCAGACGAGGAGAACAUCATT against Samd4b | -0.111 |
| GGUGUUUAAGGAUGAACAATT against L3mbtl3 | 0.104 |
| GGUGGUCACUAAGAAGUUCTT against Prps1l1 | 2.48 (active) |
| GCUAUCUCGGUGUCAACUUTT against Aqp7 | -1.26 |
| GGCGAAAUGGUAAACCGAGTT against Adgrg2 | 0.0183 |
| GGGAAAGAAUUGGAUUGAATT against N4bp2l1 | -2.31 (active) |
| GGUGUUCUACUGUGCAUUATT against 9330132A10Rik | 0.578 |
| GGGACAGAUACAGUUCAUGTT against Zan | -0.114 |
| GCCUAAAAACUCUAAAUCUTT against Mmut | -0.0189 |
| CGAAGUGGUUUUAUGUACUTT against Cdkn2b | -2.39 (active) |
| GGUGGAGAACCAUAUCACATT against Abcg4 | 0.105 |
| GGUGCAUGACCUGACAAAGTT against Fermt3 | 2.5 (active) |
| GCUUUAUUCACUCACUUUCTT against Chsy3 | 0.814 |
| GCACUCAAAUGGUAGAUUCTT against Socs6 | -0.315 |
| GCCAAAUGAACUAGCAAUATT against Golm1 | 0.0585 |
| GCCCUUACAUUUUAUACUATT against Zfp93 | 1.1 |
| GGUCGAUUGAUAUACAAAATT against Gdf6 | 0.834 |
| GGUGAGUUCAUGGUUUCCUTT against Txnl4b | -0.142 |
| GGUGGCAAAGUGGUGAUCCTT against Fabp7 | 2.05 (active) |
| GGCAAAAUCUCAUCAGUCCTT against Iqcc | -0.131 |
